A selection: hits, their analogues and other compounds. The true share with any hit is near 4.6%.
DAX1 inh-1: DAX1 (NR0B1) inhibitors on StAR promoter, primary screen, cell-based, luminescence, SF-1 (NR5A1), full-length DAX-1; HEK293T StAR-luciferase reporter, SF-1/DAX-1 repression relief; inhibition, % at 6.8 µM; actives 1.1% (n = 370,000); AID 652010, 2013;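 active = inhibition above the mean over all tested compounds plus 3 SD, cut at about 3.6% in these data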;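 also: 0% = DAX-1 cells with DMSO and 100% = cells lacking DAX-1 with DMSO; higher inhibition means more luminescence from relief of DAX-1 repression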
ssDAF-12 act: S. stercoralis DAF-12 nuclear receptor activators, primary screen, cell-based, luminescence, HEK293, GRIP1 co-expression, lit1-tk-luc. Nuclear hormone receptor DAF-12 (Strongyloides stercoralis). HEK293 ssDAF-12/GRIP1 lit1-tk-luc reporter; % of 3 µM dafachronic acid response. activation, % at 6.8 µM. actives 1% (n = 370,000). AID 652126, 2013;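 active = activation above the mean over all tested compounds plus 3 SD, cut at about 0.9% in these data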;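 also: 0% = DMSO-only wells and 100% = 3 µM delta7-dafachronic acid wells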
hcDAF-12 act: H. contortus DAF-12 nuclear receptor activators, primary screen, cell-based, luminescence, HEK293, lit1-tk-luc reporter; HEK293 hcDAF-12 lit1-tk-luc reporter; 0% DMSO, 100% Δ7-dafachronic acid; activation, % at 6.8 µM; actives 1.4% (n = 370,000); AID 652067, 2013;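 active = activation above the mean of all tested compounds plus 3 SD, cut at about 5.5% in these data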;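 also: 100% = response to 3 µM Δ7-dafachronic acid high control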
Wee1 stabilizer: Wee1 degradation inhibitors, primary screen, cell-based, HeLa, Wee1K328M-luciferase, luminescence | Wee1-like protein kinase (Homo sapiens), P30291 | HeLa Luc-Wee1K328M stability; 100% = proteasome inhibitor MG132 effect | reporter increase, % at 5 µM | actives 1.2% (n = 220,000);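 active = activation above the mean of all tested compounds plus 3 SD, set per screening run, cut at about 8.8% in these data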;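 also: cells exposed to compound for 20 h before luminescence read; 0% = DMSO alone and 100% = MG132 at 30 µM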
DAX1 inh-2: DAX1 (NR0B1) inhibitors, primary screen, cell-based, HEK293, Gal4-DAX1, luciferase luminescence; Nuclear receptor subfamily 0 group B member 1 (Homo sapiens), P51843; HEK293 Gal4-DAX1 luciferase reporter; inhibition, % at 6.75 µM; actives 0.99% (n = 340,000); AID 504766, 2011;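 active = inhibition above the mean over all tested compounds plus 3 SD, cut at about 4.2% in these data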;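 also: 0% = DAX1-transfected cells with DMSO and 100% = empty-vector control cells with DMSO; inhibition shows as a rise in luminescence from relieved DAX1 repression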
Target sequence (P51843 207-470 limits assumed): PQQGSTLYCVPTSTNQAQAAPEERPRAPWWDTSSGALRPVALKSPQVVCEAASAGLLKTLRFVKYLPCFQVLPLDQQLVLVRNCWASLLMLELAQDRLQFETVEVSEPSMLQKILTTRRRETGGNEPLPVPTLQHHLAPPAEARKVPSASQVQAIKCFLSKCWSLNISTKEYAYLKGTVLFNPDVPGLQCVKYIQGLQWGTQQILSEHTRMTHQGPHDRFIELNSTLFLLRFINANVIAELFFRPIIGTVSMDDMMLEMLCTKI
hgDAF-12 ag: H. glycines DAF-12 receptor agonists, primary screen, cell-based, luminescence, HEK293, GAL4 fusion, UAS-luciferase | HEK293 GAL4-hgDAF12 UAS-luciferase reporter, agonist luminescence; normalized to butyrate control | actives 1.8% (n = 370,000) | activation, % at 6.8 µM | Nuclear hormone receptor DAF-12 (Heterodera glycines), GAL4 fusion | AID 687014, 2013;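 active = activation above a cutoff set at the mean of all screened compounds plus 3 SD, cut at about 10% in these data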;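 also: 0% = DMSO wells and 100% = sodium butyrate wells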
DAX1 inh confirm: DAX1 (NR0B1) inhibitors relieving SF-1 repression, confirmation, cell-based, luminescence, HEK293T, full-length DAX-1, SF-1 activated StAR promoter; shares compounds with DAX1 inh-1; HEK293T StAR-promoter luciferase reporter, SF-1/DAX-1 repression; inhibition, % at 6.8 µM; actives 87% (n = 2,400); AID 652134, 2013;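 active = inhibition above the average of every tested compound plus 3 SD, cut at about 3.8% in these data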;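 also: 0% = DAX-1 cells with DMSO and 100% = no DAX-1 control cells with DMSO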
Target sequence (P51843 whole entry, looked up): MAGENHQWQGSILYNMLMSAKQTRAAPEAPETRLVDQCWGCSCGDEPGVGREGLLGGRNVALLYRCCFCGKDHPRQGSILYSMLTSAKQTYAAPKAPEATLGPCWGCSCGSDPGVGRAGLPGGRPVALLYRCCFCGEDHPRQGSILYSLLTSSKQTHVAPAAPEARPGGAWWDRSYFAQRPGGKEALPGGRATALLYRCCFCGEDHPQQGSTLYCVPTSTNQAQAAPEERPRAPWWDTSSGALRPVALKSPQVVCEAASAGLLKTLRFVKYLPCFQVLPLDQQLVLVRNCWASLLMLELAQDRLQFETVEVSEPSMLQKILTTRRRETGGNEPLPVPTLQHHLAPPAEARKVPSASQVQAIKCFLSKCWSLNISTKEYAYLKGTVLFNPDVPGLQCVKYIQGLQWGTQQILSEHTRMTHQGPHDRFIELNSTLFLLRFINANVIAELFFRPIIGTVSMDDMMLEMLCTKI
SF1 AF2mut Luc: StAR reporter signal changes without DAX1, counter-screen for DAX1 inhibitor project, cell-based, luminescence, AF-2 mutant SF-1, transactivation; shares compounds with DAX1 inh-1; HEK293 StAR-luciferase, SF-1 AF2 mutant; inhibition, % at 6.8 µM; actives 78% (n = 2,400); AID 652136, 2013;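 active = inhibition above the mean of all tested compounds plus 3 SD, cut at about 3% in these data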;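 also: 0% = DAX-1 transfected cells with DMSO and 100% = cells without DAX-1 with DMSO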
LXR ag: LXR agonists, Gal4 luciferase reporter, confirmation, counter-screen for hcDAF-12 agonist project, cell-based, luminescence, HEK293, H. contortus campaign; HEK293 Gal4-LXR tk-luc reporter, 24 h; normalized: DMSO 0%, positive control 100%; shares compounds with hcDAF-12 act; activation, % at 6.8 µM; 3,400 tested, under 10 active;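 active = mean percent activation of the reporter above a cutoff set as the average over tested compounds plus their standard deviation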
hcDAF12 ag: H. contortus DAF-12 receptor agonists, confirmation, cell-based, luminescence, HEK293, lit1-tk-luc, triplicate; shares compounds with hcDAF-12 act; actives 61% (n = 3,400); AID 743032, 2013; activation, % at 6.8 µM; HEK293 hcDAF-12 lit1-tk-luc reporter; % of Δ7-dafachronic acid response;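 active = mean activation across triplicate tests above the threshold derived from the earlier primary screen, cut at about 5.5% in these data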;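 also: 0% = DMSO only wells and 100% = 3 µM Δ7-dafachronic acid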
hgDAF12 conf: H. glycines DAF-12 receptor agonists, confirmation, cell-based, luminescence, HEK293, GAL4-LBD fusion; shares compounds with hgDAF-12 ag; HEK293 GAL4-hgDAF12 luciferase reporter, agonist mode; percent of butyrate response; activation, % at 6.8 µM; actives 80% (n = 3,300); AID 743050, 2013;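 active = mean activation over triplicate wells above the hit cutoff derived from the earlier primary screen, cut at about 11% in these data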;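 also: 0% = DMSO low control and 100% = 2 mM sodium butyrate high control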
LXRb DAF12 ctr: LXR agonists, Gal4 luciferase reporter, confirmation, counter-screen for hgDAF-12 agonist project, cell-based, luminescence, HEK293, H. glycines campaign. shares compounds with hgDAF-12 ag. 24 h. activation, % at 6.8 µM. 3,300 tested, under 10 active. AID 743051, 2013;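 active = mean activation of the triplicate above a set limit carried over from the primary screen, none filed active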
An asterisk follows results filed as active; x = not tested or not shown.

SMILES | DAX1 inh-1 | ssDAF-12 act | hcDAF-12 act | Wee1 stabilizer | DAX1 inh-2 | hgDAF-12 ag | DAX1 inh confirm | SF1 AF2mut Luc | hgDAF12 conf | LXRb DAF12 ctr | others
O=C(O)c1cccc(N/N=C/c2ccc(-c3ccccc3)cc2)c1 | 4.7* | 0 | 4 | 1 | -3 | 16* | 22* | 10* | 27* | 1
Cc1ccc(S(=O)(=O)[N-]c2nc3ccccc3nc2-n2cc[n+](CCC(C)C)c2)cc1 | 1 | 0 | 2 | 0 | 1 | 0 | x | x | x | x
CC(=O)c1cccc(Nc2nc(-c3ccccc3)cs2)c1 | 9.7* | 1.0* | 9.8* | 8 | 1 | 21* | 11* | 7.0* | 19* | 1 | LXR ag=2;hcDAF12 ag=5
COCCCNc1ccn2nc(-c3ccc(Cl)cc3)cc2n1 | 7.3* | 0 | 8.0* | x | x | 14* | 10* | 7.3* | 21* | 1 | LXR ag=1;hcDAF12 ag=6.5*
COc1cccc(NC(=O)C2(C)CCN2CCc2ccccc2)c1 (configuration not stated) | 0 | -1 | -1 | x | x | -2 | x | x | x | x
CC1CCCCC1C(=O)N1CCC(Oc2cccnc2)CC1 (configuration not stated) | 0 | -1 | -1 | x | x | -1 | x | x | x | x
C[C@@H]1CN([C@H](C)CO)C(=O)CCCn2cc(nn2)CO[C@H]1CN(C)S(=O)(=O)c1ccccc1C#N | -1 | -1 | 3 | x | 0 | 1 | x | x | x | x
COc1ccc2nc(NC3=NCCC3)sc2c1 | 2 | -1 | 0 | 5 | 3 | 6 | x | x | x | x
CCCCc1nc2cc(C(=O)N3CCC(OC)CC3)ccc2o1 | 1 | -1 | 3 | x | 2 | 3 | x | x | x | x
COc1ccc(CC(=O)Nc2sc3c(c2C(N)=O)CCCC3)cc1 | 0 | -2 | -2 | x | 0 | -1 | x | x | x | x
Cc1cc(C)c(C#N)c(SCc2nnc(-c3ccccc3[N+](=O)[O-])o2)n1 | 5.1* | 1 | 4 | -1 | 0 | 16* | 18* | 4.6* | 11* | 1
O=C(Nc1ccc2c(c1)OCO2)c1ccc(Cl)s1 | 4.6* | 1.9* | 14* | 0 | 0 | 16* | 12* | 9.9* | 21* | 1 | LXR ag=2;hcDAF12 ag=12*
CC1CCN(C(=O)c2ccc3ccccc3c2)CC1 | 7.9* | -1 | 1 | x | 0 | 14* | 6.8* | 3.8* | 15* | 0
CCC(=O)OC1(C(=O)CCl)[C@@H](C)C[C@H]2[C@@H]3CCC4=CC(=O)C=C[C@]4(C)[C@@]3(F)[C@@H](O)C[C@@]21C (some centres not stated) | 2 | -1 | -2 | x | 1 | -4 | x | x | x | x
COc1ccccc1C(=O)NNC(=O)c1cccc(Cl)c1 | 5.6* | 1 | 13* | 4 | 1 | 17* | 14* | 7.9* | 16* | 1 | LXR ag=1;hcDAF12 ag=7.5*
CN(/N=C/c1cccnc1)c1cnc2ccccc2n1 | 7.3* | 4.2* | 12* | -1 | 2 | 20* | 11* | 5.8* | 17* | 1 | LXR ag=1;hcDAF12 ag=10*
CCC(=O)Oc1ccc(C(=O)Nc2ccc3c(c2)OCO3)cc1 | 5.5* | 1.7* | 3 | 1 | x | 22* | 13* | 7.8* | 15* | 1
O=C(/C(C=Nc1ccc(Br)cc1)=C(/O)c1ccco1)C(F)(F)F | 5.3* | 0 | 5 | 1 | 0 | 19* | 17* | -3 | 16* | 1
O=C(NN=Cc1ccc(Cl)cc1Cl)c1ccccc1 | 5.5* | 1 | 3 | x | 3 | 17* | 11* | 5.8* | 16* | 1
COc1ccc(CNc2oc(-c3ccccc3)nc2C#N)cc1 | 0 | 0 | 2 | 1 | 1 | -1 | x | x | x | x
C[C@@H]1CN([C@H](C)CO)C(=O)c2cc(Br)cnc2O[C@@H]1CN(C)C(=O)c1cccc(F)c1 | 2 | -1 | 0 | x | 1 | 5 | x | x | x | x
N/C(=N\OC(=O)CCCOc1ccc(Cl)cc1Cl)c1ccncc1 | 0 | -2 | -2 | 0 | -1 | -3 | x | x | x | x
O=C1Nc2ccccc2N(C(=O)c2ccc3ccccc3c2)C1c1nc2ccccc2[nH]1 (configuration not stated) | 13* | 1.8* | 6.7* | x | x | 27* | 3 | 2.9* | 10 | 0 | LXR ag=0;hcDAF12 ag=1
Cc1ccc(-c2noc(COc3ccccc3C)n2)cc1 | 0 | -1 | -2 | -2 | 1 | 2 | x | x | x | x
Cc1ccc(C2=C(O)c3ccccc3C(=O)C2=O)cc1 | 0 | 0 | 1 | x | 0 | 1 | x | x | x | x
O=C(/C=C/c1cccs1)Nc1ccncc1 | 0 | -2 | 1 | -1 | 0 | 3 | x | x | x | x

Screens: PubChem, The Scripps Research Institute Molecular Screening Center
